# Data reported in ChEMBL document CHEMBL3988442, “University of Dundee, Small-Polar-MMV Screening Library” (2021).
# About 13,000 (27%) of roughly 48,000 compounds showed an effect of 50% or more. The list shows a part of the results.
# Tested on: Wolbachia pipientis
# Assay: Anti-Wolbachia Cell-Based Screen
# Type: functional
# Parameters: scale not given: in the data most compounds retested in dose-response had high values
# Settings: 5 µM
row,SMILES,Percent Effect
1,CCCc1nc(C)c(C(=O)NS(=O)(=O)c2cccnc2)s1,-11.93%
2,CC(C)n1cc(CN2CCCN(C(=O)c3ccco3)CC2)cn1,13.14%
3,Cc1nnc(C(C)N2CCCN(Cc3noc(C4CC4)n3)CC2)o1 (configuration not stated),5.084%
4,O=C(CSCc1ccccn1)NCC1CC1,22.7%
5,CN1CCN(S(=O)(=O)N2CCCCC2CCc2ccc(O)cc2)CC1 (configuration not stated),-0.6049%
6,CCOc1cccc(C(=O)N2CCCn3nc(CCC(=O)O)cc3C2)c1,-15.16%
7,CC(C)NC(=O)CC1COC2(CCN(Cc3cccnc3)CC2)C1.O=C(O)C(F)(F)F.O=C(O)C(F)(F)F (configuration not stated),94.4%
8,CS(=O)(=O)N[C@@H]1CCN(Cc2nccs2)[C@H]1Cc1ccncc1.O=C(O)C(F)(F)F.O=C(O)C(F)(F)F,-21.66%
9,Cc1nnc(CN2CCN(C)C3(CCNC(=O)CC3)C2)s1 (configuration not stated),-6.186%
10,CCc1nnsc1C(=O)NC1CCN(c2ccccn2)CC1,-15.93%
11,O=C(O)C(F)(F)F.O=C1[C@H]2CN(CC3CCOCC3)C[C@H]2CN1c1ccsc1,-12.76%
12,COC(=O)c1cccn1C1CCN(Cc2nc3ccccc3o2)CC1,118.1%
13,CC(C)CN1C(=O)C2(CCN(Cc3cccs3)C2)c2ccccc21.O=C(O)C(F)(F)F (configuration not stated),129.4%
14,CN1CCC(N(C)C[C@H]2CC[C@@H](Cc3cccc(CO)c3)O2)CC1,-29.03%
15,Cc1cnc(CNC(=O)NCCOc2ncccc2Cl)s1,0.4061%
16,CCc1noc(CS(=O)(=O)CC(=O)N2c3ccccc3CC2C)n1 (configuration not stated),1.089%
17,CCc1ccc(CN2CCc3ncnc(-c4cccnc4)c3CC2)o1.O=C(O)C(F)(F)F.O=C(O)C(F)(F)F,106.1%
18,Cn1c(-c2ccccc2Cl)nc2cc(C(=O)NCC3(CO)CC3)cnc21,10.87%
19,O=C(c1ccco1)N1CCC2(CCOC2)C1 (configuration not stated),5.675%
20,Cc1nc(C)c(CNC(=O)NC(c2nnc3n2CCC3)C(C)C)s1 (configuration not stated),-4.122%
21,O=C(c1ccco1)N1CCO[C@@H]2CN(c3ncc(F)cn3)CC[C@@H]2C1,-7.545%
22,O=c1c2cccnc2cnn1CC(O)c1ccc(Br)cc1 (configuration not stated),-15.17%
23,O=C1CC(NS(=O)(=O)N2CCOCC2)CN1Cc1ccc(F)cc1 (configuration not stated),-0.715%
24,Cc1noc(C)c1C(=O)N1CCCC(c2c(C)c(=O)nc3n2CCC3)C1 (configuration not stated),87.08%
25,CC(C)c1nnc(CN2CCCC(c3cc(C(N)=O)[nH]n3)C2)o1 (configuration not stated),107%

row,SMILES,Percent Effect
1,CC(=O)NC1CCCN(C(=O)NCc2cc[nH]n2)C1 (configuration not stated),125.6%
2,COc1ccc(OC)c(CNCCc2cc(F)cc3c2OCOC3)c1,17.88%
3,O=c1cc2c(nn1CN1CCOCC1)CCC2,1.556%
4,COc1cccc([C@H]2CN(C(C)=O)[C@@H]3CCN(Cc4ccsc4)C[C@H]23)c1.Cl,57.96%
5,CC(C)N1CCCC(C(=O)N2CCN(c3cccc(C(=O)O)c3)CC2)C1 (configuration not stated),107.1%
6,CCn1ccnc1CNCC1CCCN1c1cc(NC)ncn1 (configuration not stated),-2.475%
7,CCNC(=O)C1CN(Cc2c(-c3cc(C)on3)nn(C)c2Cl)CCO1 (configuration not stated),-15.99%
8,O=C(NC[C@H]1OC[C@@H](NC2CCC(F)(F)CC2)[C@@H]1O)N1CCOCC1,-13.75%
9,CC(C)NC(=O)N1CCC2(CC1)CC[C@@]1(C(=O)N(C)C)CN(C)C[C@@H]21,-18.22%
10,Cn1ccnc1CN1CCN(CC(=O)NCc2cccs2)CC1,99.27%
11,CC(C)(C)OC(=O)N1CC(CC(=O)NCc2ccnc(C3CC3)c2)C1,-29.57%
12,Cc1nc(CN(C)C2CCN(CC(=O)N3CCOCC3)C2)no1 (configuration not stated),-5.301%
13,Cc1c2ncn(CC(=O)c3ccccc3)c(=O)c2nn1C,11.22%
14,CN(C)CCO[C@H]1CN(Cc2cccc(C#N)c2)[C@@H]2COC[C@H]12.O=C(O)C(F)(F)F.O=C(O)C(F)(F)F,-16.47%
15,c1ccc(CCCN2CCCC(Nc3cnc4ccccc4n3)C2)cc1 (configuration not stated),45.74%
16,N#Cc1cnc(NC2CCN(C(=O)C3CC3)CC2)c(Cl)c1,-2.67%
17,CNc1nc(C(=O)N2CCN(c3ccc(Cl)c(Cl)c3)CC2)cs1,91.42%
18,Cc1csc([C@H]2C[C@@H]3CCN(Cc4cnn(C)c4)C[C@H]3O2)n1,5.32%
19,CN(C)C1CCCN(C(=O)NCCC(=O)N2CCCCCC2)C1 (configuration not stated),0.3491%
20,Cc1cnc(N2Cc3nccn3CC(Cn3ncccc3=O)C2)nc1.O=C(O)C(F)(F)F (configuration not stated),104.6%
21,CC(=O)N1CCCCCC1C1CCN(Cc2nnc(C(C)(C)C)o2)CC1.Cl (configuration not stated),-4.894%
22,CCOCC(=O)NCc1cc(C2CC2)n(C2CCCC2)n1,2.551%
23,O=C(NC1CC1)N1CCOCC2(CCN(Cc3cccs3)C2)C1.O=C(O)C(F)(F)F (configuration not stated),89.31%
24,CN1CCCC(c2nccnc2-c2cccc(Cl)c2)C1 (configuration not stated),117.7%
25,Cc1cc(C)n(CC2CCCCN2Cc2cscn2)n1 (configuration not stated),2.934%

row,SMILES,Percent Effect
1,OCCOc1ccccc1CN1CCCC(O)(CO)C1 (configuration not stated),16.2%
2,CN(C)S(=O)(=O)Nc1ccc(-n2nncc2C(F)(F)F)cc1,-14.8%
3,Cc1ccc(C(=O)Nc2ccc(N3CCCC3)cn2)cc1F,-12.84%
4,CCCC1(CO)CCCN(C(=O)CCCn2nc(C)cc2C)C1 (configuration not stated),0.5939%
5,Cc1nccc(C2CCCN(C(=O)c3cncnc3)C2)n1 (configuration not stated),134.6%
6,Cc1nc(CN2CCCC(N(C)Cc3cnc(C)s3)C2)no1 (configuration not stated),2.952%
7,COc1cc2c(cc1OC)S(=O)(=O)N(Cc1ccccc1C)C2=O,-3.651%
8,CC(=O)c1cnc(NCCCN2CCOCC2)nc1C,89.28%
9,Oc1nc(C2CCN(Cc3ccccn3)CC2)cc2ccccc12,103.3%
10,CN(C)C(=O)CN1CC[C@H]2CN(S(C)(=O)=O)C[C@@H]2C1=O.O=C(O)C(F)(F)F,-14.63%
11,CN1CCCC1(CCCc1cccnc1)C(=O)NCc1nccn1C (configuration not stated),97.51%
12,CC(C)NC(=O)N1CCc2c(CNc3ncccn3)cncc2C1.Cl,-8.609%
13,Cc1cc(-n2cncn2)ccc1C(=O)N(CC(F)(F)F)C(C)C,-3.659%
14,CN(C)C(=O)c1nc(CN2C(=O)OC[C@@H]2c2ccccc2)no1,1.255%
15,Cl.Cn1cccc1C(=O)N1CCc2c(CNS(C)(=O)=O)cncc2C1,99.59%
16,O=C(c1cc(C2CC2)[nH]n1)N1CCN(c2nccs2)CC1,-6.646%
17,c1c[nH]c(CN2CCCC(Cc3ccc(NC4CCCC4)nn3)C2)n1 (configuration not stated),81.53%
18,COC1COC2(CCN(C(=O)c3ccccc3F)CC2)C1 (configuration not stated),91.89%
19,CC(C)(C)C(=O)N1CCN(C(=O)Nc2cnn(CC(F)F)c2)CC1,14.61%
20,COCC(=O)N1Cc2ccnn2CC(COCCN(C)C)C1.O=C(O)C(F)(F)F.O=C(O)C(F)(F)F (configuration not stated),-12.14%
21,Cc1cc(C)n(CC(C)CNC(=O)CCc2ccco2)n1 (configuration not stated),10.87%
22,COCCC1(CNC(=O)NC2CCCN(C)C2)CC1 (configuration not stated),-18.26%
23,CCNc1ncc(C(=O)NC2CCOCC2)cn1,-0.8414%
24,CC(=O)N1CCc2c(nc(-c3ccccn3)nc2N(C)CC(O)CO)C1 (configuration not stated),1.269%
25,Cc1ccc(OCC(O)CNC(=O)C2(c3ccc(F)cc3)CC2)cc1 (configuration not stated),-8.798%

row,SMILES,Percent Effect
1,Cc1ccc2c(ccn2CC(=O)NC[C@@H]2CCCN3CCCC[C@H]23)c1,4.302%
2,Cc1cnn(CC2CCCN2C(=O)c2cccc(F)c2F)c1 (configuration not stated),121.1%
3,CNC(C(=O)N1CCC(c2nccn2C(C)C)CC1)c1ccccc1 (configuration not stated),12.05%
4,Cc1cccc(-c2nccnc2C2CCN(C)CC2)c1C,64.83%
5,O=C(NC1CCN(c2snc3ccccc23)CC1)C1CCC1,9.197%
6,Cn1c2c(ccc1=O)CC(NC(=O)c1ccsc1)CC2 (configuration not stated),116.4%
7,CN(CC(F)(F)F)C(=O)CN1CCC(c2cc3ccccc3[nH]2)CC1,-8.939%
8,CCOc1ccccc1OC1CCN(C(=O)c2nc(=O)[nH][nH]2)CC1,-16.56%
9,CNC(=O)COc1c(C(C)=O)ccc(Cl)c1Cl,-15.04%
10,CCCn1cc(C(=O)N(C)Cc2nc(-c3ccccn3)no2)c(C)n1,4.948%
11,CS(=O)(=O)N1CCO[C@@H]2CN(Cc3ccc(F)cc3)C[C@@H]2C1,-1.129%
12,CCNC(=O)N1CC(c2nc(Cc3ccccc3)no2)C1,-5.949%
13,Cc1nc(C)c(CN2CCOC(CN(C)c3cccnn3)C2)s1 (configuration not stated),-0.1768%
14,CCN(CC)c1ccc2ccc(C(=O)N3CCCCO3)cn12.O=C(O)C(F)(F)F,-8.466%
15,Cn1c(C(F)(F)F)nn(CCNC(=O)c2nc3ccccc3s2)c1=O,-27.26%
16,COc1ccccc1C1CNC(=O)c2nc(-c3nccn3C)[nH]c2C1 (configuration not stated),6.875%
17,Cc1ccc(-c2noc(CN3CC(n4cc(C)cn4)C3)n2)cc1,109%
18,COc1cc2c(cc1OC)C(=O)C(Sc1nnnn1C)C2 (configuration not stated),95.35%
19,COc1ccc2[nH]c(CNc3cc(C4CCNCC4)nc(C)n3)cc2c1,-0.5265%
20,CC(C(=O)N1CCOCC1)n1cncn1 (configuration not stated),74.2%
21,Cc1cccc(NC(=O)N2Cc3c(CN(C)C)nn(C)c3C2)c1,-10.1%
22,CC(C)n1cc(CN2CCCN(C(=O)c3cc(Cl)c[nH]3)CC2)cn1,1.101%
